FLuc counter = inhibits or activates purified firefly luciferase, miR-21 counter-screen. purified FLuc, Km substrates, luminescence inhibition. Potency, µM (highest dose often 57.5 µM), for the others: at the top dose activity change, negative = inhibition, actives largely listed as inhibitors. hit rate 6.9% among 360,000;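 further: plate controls were vehicle for no effect and reference inhibitor for full effect; nearly all actives have a fitted effect of over 55% in size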
Target sequence (P08659 whole entry, looked up): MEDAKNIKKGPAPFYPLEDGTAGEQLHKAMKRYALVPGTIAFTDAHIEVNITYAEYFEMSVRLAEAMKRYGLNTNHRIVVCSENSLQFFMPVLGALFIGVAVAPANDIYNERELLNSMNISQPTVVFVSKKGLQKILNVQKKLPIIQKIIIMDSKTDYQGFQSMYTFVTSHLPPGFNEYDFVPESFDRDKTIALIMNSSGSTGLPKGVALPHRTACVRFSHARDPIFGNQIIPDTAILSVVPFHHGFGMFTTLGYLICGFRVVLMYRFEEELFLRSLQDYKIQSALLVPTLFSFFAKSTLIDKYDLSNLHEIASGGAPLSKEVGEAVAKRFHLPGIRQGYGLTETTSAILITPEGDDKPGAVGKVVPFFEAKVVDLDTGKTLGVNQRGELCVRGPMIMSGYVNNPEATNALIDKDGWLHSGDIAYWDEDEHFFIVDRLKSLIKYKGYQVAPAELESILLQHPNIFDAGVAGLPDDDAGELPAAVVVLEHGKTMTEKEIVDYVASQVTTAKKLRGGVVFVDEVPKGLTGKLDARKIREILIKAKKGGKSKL
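Purified P. pyralis luciferase, 10 nM final, with Km-level 10 uM D-luciferin and 10 uM ATP in 50 mM Tris acetate pH 7.5, 10 mM Mg acetate, 0.01% Tween-20, 0.05% BSA; 6-point qHTS titration about 60 µM downward; luminescence read.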
KinaseGlo FLuc = counter-screen: inhibitors of Kinase-Glo firefly luciferase. Q27757. Kinase-Glo luciferase, ATP luminescence, 8 min. Potency, µM (doses to about 38.3 µM), without a hit: top-dose activity change, negative = inhibition, usual class: inhibitors. hit rate 0.28% among 200,000; further: on the % scale 0 is the no-effect control and ±100 the full control effect; nearly all actives have a fitted effect of over 60% in size
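Substrate mix (final 50 mM imidazole pH 7.2, 50 mM KCl, 7 mM MgCl2, 10 uM ATP, 0.01% Tween 20, 0.05% BSA) plus pin-tool compound, then Kinase-Glo detection mix; 8 min ambient, luminescence read.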
Rab9 prom act = activates the Rab9 promoter; Potency, µM (series often up to 9.22 µM), for the others: at the top dose activation, negative = inhibition, actives largely listed as activators; Huh7 Rab9 promoter-luciferase reporter, luminescence, 24 h; hit rate 2.8% among 320,000; further: % of control where 0% means no effect; nearly all actives have a fitted effect of over 60% in size
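Promoter activation is measured as luciferase luminescence in Huh7 cells stably transfected with a Rab9 promoter–luciferase construct, following 24 h compound exposure at 37 °C and 10 min reagent incubation at ambient temperature.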
ELG1 genotox = inducers of genotoxicity in HEK293T ELG1-luciferase cells; HEK293T ELG1-luciferase reporter, luminescence, 16 h; Potency, µM (doses to about 46 µM), inactives show top-dose activity change, positive = activation, actives largely listed as activators; hit rate 1.3% among 330,000; AID 504466; further: % of control where 0% means no effect; nearly all actives have a fitted effect of over 60% in size
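HEK293T cells expressing luciferase-tagged ELG1 were exposed to compound or DMSO vehicle for 16 hr at 37 °C and 5% CO2. Luciferase activity was then measured with ONE-Glo after 30 min at room temperature.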
NPC1 prom act = NPC1 promoter activation | Huh7 NPC1 promoter luciferase reporter, 24 h | Potency, µM (top dose mostly 9.22 µM), for the others: top-dose activation, hits mostly activators | hit rate 2.4% among 320,000 | AID 485313; further: % of control where 0% means no effect; nearly all actives have a fitted effect of over 60% in size
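Compounds in DMSO were transferred onto Huh7 NPC1-luciferase reporter cells pre-incubated 2 h; after 24 h at 37 °C, Amplite reagent was dispensed and luminescence recorded 10 min later.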
SMN2 splice enh = enhancers of SMN2 splice variant expression; HEK293 SMN2-luciferase splicing reporter, luminescence, 30-36 h; Potency, µM (doses to about 46.1 µM), for the others: at the highest dose activity change, positive = activation, hits mostly activators; hit rate 2.8% among 210,000; AID 1458; further: % of control where 0% means no effect; nearly all actives have a fitted effect of over 55% in size
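HEK293 cells carry an SMN2 […]–luciferase reporter in which exon 7 inclusion puts luciferase in frame. Cells were plated 10-12 h before compound addition, then incubated 30-36 h at 37C. ONE-Glo luminescence was read; sodium butyrate at 4.5 mM final served as control.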
* marks the source's active call; other numbers are inactive results; ? = inconclusive; / = no result shown; ! = not confirmed by another sample. Hits are enriched below; roughly 7.3% of the tested compounds scored in any of these assays. The call rests on the fitted dose curve; in most records, active means well fitted curve in the direction sought with a large enough effect; inconclusive means small, poorly fitted or top-dose-only effect, or another doubt; inactive means no such curve, though single readings can be large; an effect the other way counts as inactive or inconclusive. Potency means the concentration at half of the fitted maximal effect.

SMILES | FLuc counter | KinaseGlo FLuc | Rab9 prom act | ELG1 genotox | NPC1 prom act | SMN2 splice enh
c1ccc2ncc(-n3cnnn3)cc2c1 | -3.6% | -0.8% | 0.4% | 9.7% | 7.0% | -4.9%
COc1ccccc1-c1ccc(SCc2ccc(F)cc2)nn1 | 23.9µM* | -3.0% | 24.1% | 4.8% | 16.0% | 10.9%
Cc1cc(C(=O)CSc2nc3ccccc3o2)c(C)n1C1CC1 | 13.5µM* | -2.0% | 2.24µM* | 18.4µM* | 2.24µM* | 11.2µM*
COc1ccc(/C=C2/C(=O)N(c3ccccc3)N=C2C)cc1OC | 6.01µM* | / | -2.1% | 10.8% | -3.7% | /
CCN=c1scc(-c2cccs2)n1/N=C/c1cc(OC)ccc1O | 2.39µM* | -1.8% | ? | ? | 2µM* | ?
CC(C)(C)c1ccc(C(=O)Oc2ccc3c(c2)OCC3=O)cc1 | 2.69µM* | 0.0% | -5.0% | 8.4% | -0.2% | 5.0%
CCCN=C(C)C1=C(O)c2ccccc2C1=O | 21.3µM* | -0.9% | ? | ? | ? | 12.6µM*
COc1ccc(-c2cc(C(=O)Nc3ccc(C(N)=O)cc3)c3ccccc3n2)cc1OC | 3.38µM* | 0.3% | 25.4% | -1.0% | 10.3% | ?
COc1cc(SC)ccc1C(=O)NCCc1c[nH]c2ccccc12 | ? | / | 16.1% | 9.6% | 19.8% | /
COc1ccc(Cl)cc1-c1nc(-c2ccc(Br)o2)no1 | 2.5% | -2.3% | ? | 3.9% | ? | ?
O=C(Nc1ccc(F)c(Cl)c1)c1cc(-c2ccco2)on1 | ? | / | 2.5% | 4.7% | -3.3% | /
O=C(Nc1cccc(-c2ccc(N3CCCCC3)nn2)c1)c1ccc(Br)o1 | 0.338µM* | / | 2.82µM* | 2.31µM* | 1.26µM* | /
CCOC(=O)c1cc(NC(=O)COC)ccc1O | 1.1% | -5.0% | -5.0% | 1.1% | -3.8% | /
COc1ccccc1N1CCN(C(=O)CSc2nc3ccccc3[nH]2)CC1 | 8.6% | -2.2% | -0.2% | -5.2% | 0.9% | -13.7%
COc1ccc(-c2nc(SCC(=O)Nc3c(C)cc(C)cc3C)n[nH]2)cc1 | 15.1µM* | / | / | / | / | /
COC(=O)C(Cc1ccc(O)cc1)NC(=O)CCc1ccco1 (centres undefined) | -1.1% | / | -2.0% | 7.8% | 1.3% | /
COc1ccc(CN2C(=O)c3ccccc3C2OC)cc1 (centres undefined) | -2.7% | / | 4.9% | 4.3% | 4.8% | /
COc1ccc(-c2cc3ccc(O)c(CN4CCC(C)CC4)c3oc2=O)cc1OC | -1.1% | / | / | / | / | /
Cc1ccc(NC(=O)c2sccc2C)nc1 | 12µM* | / | 0.501µM* | 2.91µM* | 0.891µM* | /
O=C(CN1C(=O)COc2ccc(S(=O)(=O)N3CCOCC3)cc21)NCc1ccc(Cl)cc1 | 5.7% | / | / | / | / | /
Cc1ccc(C(=O)Nc2ccc3c(c2)OCO3)cc1 | 1.35µM* | -18.0% | 0.562µM* | 0.461µM* | 0.631µM* | 7.94µM*
CC(C)(C)c1cc(NC(=O)c2ccc(OC3CCCC3)cc2)no1 | ? | 0.9% | 18.7% | -0.1% | 23.4% | -18.0%
CCc1ccc(-n2nc3cc(C)c(NC(=O)c4cc(OC)cc(OC)c4)cc3n2)cc1 | 1.35µM* | / | / | / | / | 2.1%
O=C(Cc1ccccc1[N+](=O)[O-])Nc1nccs1 | -12.0% | / | 3.6% | -2.9% | -0.3% | /
CN(C)S(=O)(=O)Nc1cccc(-c2cn3c(n2)SCC3)c1 | -3.8% | / | -1.2% | -0.1% | -1.0% | /
SMILES | FLuc counter | KinaseGlo FLuc | Rab9 prom act | ELG1 genotox | NPC1 prom act | SMN2 splice enh
CCN(CC)C(=O)c1sc2c(c1C)c(=O)n(CCc1ccccc1)c(=O)n2Cc1ccc(C)cc1 | -2.2% | / | / | / | / | /
Cc1c(C)n(CCc2ccccc2)c2ncnc(NCCO)c12 | 16.9µM* | / | 1.78µM* | ? | 3.55µM* | /
Cc1nc2ccccc2oc1=O | / | 1.4% | / | / | / | 10.4%
O=C(Nc1ccc2nc(-c3cccs3)[nH]c2c1)c1ccco1 | 7.57µM* | -4.6% | ? | 4.4% | 27.5% | ?
O=C(Nc1ccccc1Cl)C(=O)c1cn(CC(=O)N2CCOCC2)c2ccccc12 | 0.379µM* | / | 2.51µM* | ? | 3.55µM* | /
COC(=O)c1ccc2c(c1)N(Cc1nc(-c3cccc(C)c3)oc1C)C(=O)C1CCCN21 (centres undefined) | -1.3% | -5.0% | 2.3% | 8.9% | 0.5% | 10µM*

Screening results from PubChem BioAssay.
